We go through 8 compounds from PubChem BioAssay (NCI).

Among the test systems are SR leukemia; RPMI-8226 leukemia; OVCAR-8 ovarian; OVCAR-5 ovarian; OVCAR-4 ovarian; SK-OV-3 ovarian; IGROV1 ovarian; OVCAR-3 ovarian; HS 578T breast; NCI/ADR-RES ovarian; T-47D breast; BT-549 breast; MDA-MB-435 melanoma; SW-620 colon; MCF7 breast; HCT-116 colon; HCC-2998 colon; KM12 colon.
Assay in all cases: NCI-60 one-dose screen, 48 h (100 = growth as untreated, 0 = no growth, -100 = all killed)
Conditions in all cases: 10 µM unless noted

Each structure is given as a SMILES string. The panel holds about 83,000 compounds, 20% with a hit somewhere; the sample as a whole holds those more often.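 In brief: 96-well plates, 48 h treatment, single concentration, percent growth endpoint.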 Values without a mark were called inactive. Active and inactive are the calls of the source. How the source made its calls: active means growth percent below 10; inactive means the rest.

Turning to `CCOC(=O)c1c(C)[nH]c(C(=O)CCC(=O)OC)c1C`, the growth was 92.5% with SR leukemia; 95.8% in the assay on RPMI-8226 leukemia; 103% in the assay on OVCAR-8 ovarian; 100% in the assay with OVCAR-5 ovarian; 107% with OVCAR-4 ovarian; 101% with SK-OV-3 ovarian. Further, the growth was 104% in the assay on IGROV1 ovarian; 105% in the assay with OVCAR-3 ovarian; 124% in the assay with HS 578T breast; 97.9% with NCI/ADR-RES ovarian; 101% in the assay on T-47D breast; 84.5% in the assay on BT-549 breast. Besides, the growth in the assay with MDA-MB-435 melanoma was 103%; in the assay on SW-620 colon, 108%; in the assay on MCF7 breast, 98%; with HCT-116 colon, 81%; in the assay with HCC-2998 colon, 99.2%; in the assay with KM12 colon it was 103%.
Regarding `Cc1ccc(NSc2ccccc2[N+](=O)[O-])cc1`, the growth in the assay with SR leukemia is 9.72% (active); with RPMI-8226 leukemia, 19.9%; with OVCAR-8 ovarian, 33.1%; with OVCAR-5 ovarian, 49.7%; in the assay with OVCAR-4 ovarian it was 73.2%; with SK-OV-3 ovarian it was 28.3%. For the same compound, the growth is 38% in the assay on IGROV1 ovarian; 7.41% (active) in the assay on OVCAR-3 ovarian; 32.2% in the assay with HS 578T breast; 14% in the assay on NCI/ADR-RES ovarian; 27.3% in the assay on T-47D breast; 34.1% in the assay with BT-549 breast. For the same compound, the growth in the assay on MDA-MB-435 melanoma was -26.2% (active); with SW-620 colon it was 26.9%; with MCF7 breast, 30.4%; in the assay on HCT-116 colon, 20.3%; in the assay with HCC-2998 colon it was 31.4%; in the assay on KM12 colon it was 20.3%.
Take `CCOC(=O)c1ccc(-c2ccc3cc(OC)ccc3c2)nc1C`: the growth with SR leukemia is 78.3%; in the assay on RPMI-8226 leukemia it was 105%; with OVCAR-8 ovarian it was 107%; in the assay on OVCAR-5 ovarian, 95.4%; in the assay on OVCAR-4 ovarian it was 112%; in the assay on SK-OV-3 ovarian, 98.6%. In addition, the growth in the assay with IGROV1 ovarian was 102%; in the assay on OVCAR-3 ovarian, 106%; in the assay with HS 578T breast it was 120%; with NCI/ADR-RES ovarian it was 108%; in the assay with T-47D breast, 91.6%; in the assay with BT-549 breast, 104%. In addition, the growth was 94.3% in the assay with MDA-MB-435 melanoma; 102% in the assay on SW-620 colon; 93% in the assay with MCF7 breast; 78.1% in the assay with HCT-116 colon; 101% in the assay on HCC-2998 colon; 100% in the assay with KM12 colon.
`COc1cc(C2C=C(c3cccc(NC(C)=O)c3)Nc3ncnn32)cc(OC)c1OC` (centres undefined): the growth with SR leukemia is -5.94% (active); in the assay with RPMI-8226 leukemia it was 19%; in the assay on OVCAR-8 ovarian, 24.3%; in the assay on OVCAR-5 ovarian it was 34.8%; in the assay with OVCAR-4 ovarian, 59.8%; in the assay on SK-OV-3 ovarian, 35.5%. Besides, the growth was 30.4% in the assay with IGROV1 ovarian; -40.5% (active) in the assay on OVCAR-3 ovarian; 19% in the assay with HS 578T breast; 76.1% with NCI/ADR-RES ovarian; 64.7% in the assay with T-47D breast; -0.0208% (active) in the assay with BT-549 breast. Moreover, the growth with MDA-MB-435 melanoma is -47.7% (active); with SW-620 colon, 27.6%; in the assay with MCF7 breast it was 18.3%; in the assay on HCT-116 colon, 20.3%; in the assay on HCC-2998 colon, 24%; with KM12 colon, 15.2%.
Consider `COc1ccc(C2CC(c3cnccn3)=NN2)cc1OC` (centres undefined), for which the growth in the assay with SR leukemia was 79.3%; in the assay on RPMI-8226 leukemia, 82.6%; with OVCAR-8 ovarian, 96.8%; with OVCAR-5 ovarian, 114%; in the assay on OVCAR-4 ovarian, 118%; in the assay on SK-OV-3 ovarian, 105%. The growth was 108% in the assay with IGROV1 ovarian; 102% in the assay with OVCAR-3 ovarian; 97.4% in the assay on HS 578T breast; 102% in the assay with NCI/ADR-RES ovarian; 98.7% with T-47D breast; 83.1% in the assay on BT-549 breast. Further, the growth is 117% with MDA-MB-435 melanoma; 109% in the assay on SW-620 colon; 92.8% in the assay with MCF7 breast; 85.7% with HCT-116 colon; 99.4% with HCC-2998 colon; 109% in the assay with KM12 colon.
On to `COc1ccc(CN2C(=O)/C(=C\c3cc(OC)c(OC)c(OC)c3)c3ccccc32)cc1`, for which the growth with SR leukemia was -21.6% (active); in the assay on RPMI-8226 leukemia, -31.1% (active); in the assay on OVCAR-8 ovarian, -7.07% (active); in the assay with OVCAR-5 ovarian it was 31%; in the assay with OVCAR-4 ovarian, 23.3%; in the assay on SK-OV-3 ovarian, 34%. Also, the growth with IGROV1 ovarian was -22.7% (active); with OVCAR-3 ovarian it was -63.2% (active); in the assay with HS 578T breast, 47.7%; in the assay with NCI/ADR-RES ovarian, 2.38% (active); with T-47D breast, -2.48% (active); with BT-549 breast, 24.5%. For the same compound, the growth is -10.9% (active) in the assay with MDA-MB-435 melanoma; -40.3% (active) in the assay with SW-620 colon; 7.23% (active) with MCF7 breast; -93.8% (active) with HCT-116 colon; 16.9% with HCC-2998 colon; -23.7% (active) in the assay with KM12 colon.
On to `COc1cc2c(cc1OC)-c1ccc3cc4c(cc3c1N(CCN1CCCC1)C2)OCO4`, for which the growth with SR leukemia was 1.64% (active); in the assay on RPMI-8226 leukemia it was -36.2% (active); in the assay with OVCAR-8 ovarian, 6.81% (active); in the assay on OVCAR-5 ovarian, 30%; in the assay on OVCAR-4 ovarian, 33.8%; with SK-OV-3 ovarian, -13.5% (active). The growth with IGROV1 ovarian is 4.12% (active); in the assay with OVCAR-3 ovarian, 15.3%; in the assay with HS 578T breast, 16.2%; with NCI/ADR-RES ovarian it was 60.7%; in the assay on T-47D breast, -28.3% (active); in the assay with BT-549 breast, 21.8%. Also, the growth in the assay on MDA-MB-435 melanoma is 56.4%; in the assay with SW-620 colon, -40.1% (active); in the assay with MCF7 breast it was -6.8% (active); in the assay on HCT-116 colon, -84.5% (active); with HCC-2998 colon, 15.7%; in the assay on KM12 colon it was 16.7%.
As to `CCN(CC)CCCNC(=O)c1ccc(N)cc1`, the growth in the assay with SR leukemia was 86.6%; with RPMI-8226 leukemia it was 105%; with OVCAR-8 ovarian it was 106%; with OVCAR-5 ovarian, 97.1%; in the assay on OVCAR-4 ovarian it was 114%; with SK-OV-3 ovarian, 112%. Moreover, the growth with IGROV1 ovarian is 100%; in the assay on OVCAR-3 ovarian, 111%; in the assay on HS 578T breast, 99.2%; with NCI/ADR-RES ovarian, 102%; in the assay on T-47D breast, 102%; in the assay with BT-549 breast, 102%. Besides, the growth was 108% with MDA-MB-435 melanoma; 97.8% in the assay with SW-620 colon; 95.1% in the assay on MCF7 breast; 94.8% in the assay with HCT-116 colon; 126% in the assay with HCC-2998 colon; 107% in the assay with KM12 colon.
